Screening results: PubChem, National Center for Advancing Translational Sciences (NCATS)
Only some compounds are listed: those with a hit (about 1.6% of all), similar ones and a draw of the others.
IMPase cell inh = cell-permeable inhibitors of inositol monophosphatase (IMPase) | inhibition (IP1 accumulation), % at 46.1 µM | CHO-M1 cells, IP1 accumulation, HTRF TR-FRET ratio | 120,000 tested, under 10 active | P97697; active = well fitted curve in the direction sought with a large enough effect in the signal ratio, not every such curve was filed as active; inconclusive = small, poorly fitted or top-dose-only effect, or a change in a side signal; inactive = no such curve, though single readings can be large or run the other way; the % refers to the signal ratio;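 also: cells stimulated with carbachol in lithium chloride buffer; higher means more IMPase inhibition seen as more IP1 and lower FRET ratio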
Target sequence (P97697 whole entry, looked up): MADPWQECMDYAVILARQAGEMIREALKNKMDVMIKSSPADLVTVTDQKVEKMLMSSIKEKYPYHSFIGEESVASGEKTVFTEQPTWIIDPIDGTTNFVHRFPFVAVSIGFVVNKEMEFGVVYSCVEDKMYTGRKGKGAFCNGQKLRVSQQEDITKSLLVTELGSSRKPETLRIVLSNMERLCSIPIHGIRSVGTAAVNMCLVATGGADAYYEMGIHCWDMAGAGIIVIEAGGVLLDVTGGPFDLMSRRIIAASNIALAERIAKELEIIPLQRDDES
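CHO-M1 cells (CHO stably expressing M1 receptor), compound up to 46 uM final, stimulated with carbachol (50 uM as added) in buffer with 50mM LiCl, pH 7.4, 30 min at 37C. Cytosolic IP1 read by TR-FRET; AC50 from Hill fits.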
IMPase Li cell = cell-permeable IMPase inhibitors with lithium potentiation; CHO-M1 cells, IP1 TR-FRET (IP-One), carbachol + lithium; Potency, µM (highest dose often 59.4 µM), hits mostly inhibitors; hit rate 0.35% among 210,000;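 also: IP1 builds up when IMPase is blocked and the TR-FRET signal falls; nearly all actives have a fitted effect of over 50% in size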
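Steps: plate 2000 CHO-M1 cells per well and culture 16–30 h; add compound and lithium; incubate 30 min, 37C; add d2-IP1 tracer and Eu cryptate anti-IP1 antibody in lysis buffer; read after 10 min at room temperature.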
NPSR antag = blocks cAMP signaling of the human neuropeptide S receptor; Q6W5P4; CHO-NPSR cells, cAMP TR-FRET, antagonist mode; Potency, µM (series often up to 38.3 µM), most hits filed as inhibitors; hit rate 1% among 220,000; also: nearly all actives have a fitted effect of over 50% in size
Target sequence (Q6W5P4 whole entry, looked up): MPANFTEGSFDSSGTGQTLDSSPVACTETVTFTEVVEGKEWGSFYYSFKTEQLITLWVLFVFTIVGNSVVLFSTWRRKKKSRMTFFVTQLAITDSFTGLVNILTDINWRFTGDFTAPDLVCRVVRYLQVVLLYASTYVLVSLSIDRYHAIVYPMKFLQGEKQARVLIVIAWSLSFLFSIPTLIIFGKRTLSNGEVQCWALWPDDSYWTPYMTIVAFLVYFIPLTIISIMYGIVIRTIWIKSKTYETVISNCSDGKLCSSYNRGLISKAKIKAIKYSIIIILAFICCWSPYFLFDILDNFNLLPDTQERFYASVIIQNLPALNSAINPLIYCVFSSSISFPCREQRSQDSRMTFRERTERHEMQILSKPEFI
HTT aggregate = inhibitors of mutant huntingtin aggregate formation in PC12 cells. PC12 HttQ103-GFP aggregates, Acumen cytometry, 40 h. Potency, µM (titrated, usually from 46.1 µM), hits mostly inhibitors. hit rate 1.1% among 220,000. AID 1688; also: nearly all actives have a fitted effect of over 60% in size
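PC12/HTTQ103-GFP, ecdysone-inducible; teb 100 nM; cpd qHTS titration; GFP aggregates read on laser cytometer, Ex 488/Em 500-530 nm.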
LMNA splice mod = LMNA splicing modulation; HeLa LMNA splicing GFP/RFP minigene ratio, 48 h; Potency, µM (highest dose often 46.1 µM), usual class: inhibitors; hit rate 0.01% among 200,000; AID 1487; active = well fitted inhibition curve with a large enough effect in the signal ratio, with a control signal flat, not every such curve was filed as active; inconclusive = small, poorly fitted or top-dose-only effect, or effect the other way, or a change in a side signal; the % refers to the signal ratio
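Read-out is the ratio of GFP to DsRed2 object intensity, acquired by 488 nm laser-scanning cytometry on HeLa lamin A-EGFP minigene reporter cells. Compound incubation 48 hrs at 37 °C in Opti-MEM with 2% FBS; DMSO 0.5% final.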
HTT ATP protect = Huntington cell model cytoprotection by ATP luminescence | PC12 HTT-Q103 induced, cytoprotection, ATP luminescence, 40 h | Potency, µM (highest dose often 56.4 µM), hits mostly activators | hit rate 0.14% among 230,000; also: nearly all actives have a fitted effect of over 45% in size
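Quantitative HTS on tebufenozide-induced (100 nM) PC12 cells expressing HTTQ103 exon 1–GFP; compounds tested as a concentration series; survival measured via cellular ATP.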
Each line names hits and unclear results; the compound was inactive in the other large screens. Unless noted, calls follow the shape of the dose curve; as a rule, active = well fitted curve in the direction sought with a large enough effect; inconclusive = small, poorly fitted or top-dose-only effect, or another doubt; inactive = no such curve, though single readings can be large; an effect the other way counts as inactive or inconclusive.

Cc1cccc(OCCSc2nnc(-c3cccs3)o2)c1	none (no result: IMPase cell inh, IMPase Li cell, NPSR antag, HTT aggregate, HTT ATP protect)
O=C(NNC(=S)NC1CCCCC1)c1sc2ccccc2c1Cl	LMNA splice mod inconclusive (no result: IMPase cell inh)
Fc1ccc(NCc2nnc(SCc3nnc(-c4ccccc4)o3)n2Cc2ccccc2)cc1	NPSR antag inconclusive, HTT aggregate 12.6µM, LMNA splice mod inconclusive
C[C@@H]1CC=C[C@H]2[C@H]1C(=O)N(Cc1ccccc1)[C@H]2c1ccc2ccccc2c1Br	NPSR antag 10µM (no result: IMPase cell inh, IMPase Li cell, LMNA splice mod)
CCOc1ccc(S(=O)(=O)Nc2cccc(Cl)c2)cc1	none (no result: IMPase cell inh, IMPase Li cell, NPSR antag, HTT aggregate, LMNA splice mod)
Cc1nc2cc(NS(=O)(=O)c3c(C)c(C)cc(C)c3C)ccc2s1	NPSR antag inconclusive, LMNA splice mod inconclusive
Cc1cc2sc3ccccc3c(=O)c2c(C)c1O	none (no result: IMPase cell inh, LMNA splice mod)
CCOC(=O)c1c(C)[nH]c(C)c1C(=O)CSc1nc2ccccc2c(=O)n1-c1ccc(Cl)cc1	HTT aggregate 20µM, LMNA splice mod inconclusive (no result: IMPase cell inh, HTT ATP protect)
CN(C)CC(CN(C)C)c1ccccn1	none (no result: IMPase cell inh, NPSR antag, HTT aggregate, LMNA splice mod)
O=C(Nc1nc(-c2ccccn2)cs1)c1ccc(Cl)s1	HTT aggregate 0.891µM, LMNA splice mod inconclusive
CSc1nc2ccccc2n1Cc1c(Cl)cccc1Cl	HTT aggregate 11.2µM
COc1ccc(C(=O)N/N=C/c2c(CO)cnc(C)c2O)cc1	HTT aggregate 32µM, LMNA splice mod inconclusive (no result: IMPase cell inh)
Cc1nc2ccccc2cc1OCc1ccccc1	HTT aggregate 13µM
CCNc1nc(NC(C)C)nc(N(C#N)CCOc2ccccc2)n1	NPSR antag inconclusive, HTT aggregate 22.4µM
Cc1cccc(NC(=O)c2c(NC(=O)c3ccco3)sc3c2CCC(C(C)(C)C)C3)c1 (stereo not given)	none (no result: IMPase Li cell, NPSR antag, HTT aggregate, LMNA splice mod, HTT ATP protect)
O=C(N/N=C/c1sc2ccccc2c1O)c1ccccc1	HTT aggregate 3.2µM, LMNA splice mod inconclusive
CCN(c1ccccc1)c1cc(NC)[n+](C)c(C)n1	none (no result: NPSR antag, HTT aggregate, LMNA splice mod)
C=CCN1C(=O)C(O)(CC(=O)c2ccco2)c2cc(Br)ccc21 (stereo not given)	none (no result: IMPase cell inh, LMNA splice mod)
Cc1ccc(S(=O)(=O)Nc2ccc3nc(C)sc3c2)cc1	IMPase cell inh inconclusive, HTT aggregate 14.1µM, LMNA splice mod inconclusive
O=C(Cc1ccccc1)Nc1sc2c(c1C(=O)Nc1ccc(Br)cc1)CCCC2	none (no result: IMPase Li cell, NPSR antag, HTT aggregate, LMNA splice mod, HTT ATP protect)
CCN(Cc1ccncc1)C(=O)C(CO)c1ccccc1 (stereo not given)	none (no result: IMPase cell inh)
Cc1cc(C)n2nc(SCc3nnc(SCc4ccccc4Cl)s3)nc2n1	none
CC(=O)Nc1nc(-c2ccc([N+](=O)[O-])cc2)cs1	none (no result: IMPase cell inh, LMNA splice mod)
Cn1cnnc1Sc1nc([N+](=O)[O-])nn1C	none (no result: IMPase cell inh)
O=C(c1cnn2c1NC(c1ccco1)CC2C(F)(F)F)N1CCN(c2cccc(Cl)c2)CC1 (stereo not given)	HTT aggregate 22µM, LMNA splice mod inconclusive
O=c1[nH]c2ccccc2n1CCCSc1cnc2ccccc2n1	HTT aggregate 11µM
O=C(O)CN(CC(=O)O)Cc1cc2c(-c3ccccc3C(=O)O)c3cc(CN(CC(=O)O)CC(=O)O)c(=O)cc-3oc2cc1O	HTT aggregate 0.18µM (no result: IMPase cell inh, NPSR antag, LMNA splice mod, HTT ATP protect)
C[S+](C)CC[C@H](N)C(=O)O	none (no result: IMPase cell inh, IMPase Li cell, NPSR antag, LMNA splice mod)
Cn1c(=N)n(CC(=O)c2ccccc2)c2ccccc21	none (no result: IMPase cell inh, IMPase Li cell, LMNA splice mod)
CCCCC[C@H](O)C/C=C1/C(=O)C=C[C@@H]1C/C=C\CCCC(=O)O	HTT ATP protect 11µM (no result: IMPase cell inh, NPSR antag, HTT aggregate, LMNA splice mod)
O=S(=O)(Nc1cccc2ncccc12)c1cccs1	NPSR antag inconclusive, HTT aggregate 13µM, LMNA splice mod inconclusive
CCOC(=O)CCN1C(=O)[C@@H]2[C@H]3C(=CC[C@H]2C1=O)C(=O)[C@H]1O[C@H]1[C@H]3O	none (no result: IMPase cell inh, IMPase Li cell, NPSR antag, HTT aggregate, LMNA splice mod)
Cc1c(NS(=O)(=O)c2cccs2)cccc1-c1nc2cccnc2s1	none (no result: IMPase cell inh, IMPase Li cell, LMNA splice mod)
Cc1cc(/C=C2/SC(=S)N(c3ccc([N+](=O)[O-])cc3)C2=O)c(C)n1-c1cccnc1	HTT aggregate 4µM, LMNA splice mod inconclusive (no result: IMPase cell inh, HTT ATP protect)
O=C(Nc1nnc(-c2ccccc2F)s1)Nc1ccccc1F	IMPase Li cell 10µM (no result: IMPase cell inh, LMNA splice mod)
Oc1cc(CN2COc3ccccc32)c(O)cc1CNC1CCCCC1	none (no result: IMPase cell inh, NPSR antag, HTT aggregate, LMNA splice mod)
COc1cccc(COc2cc3ccccc3nc2C)c1	HTT aggregate 1.8µM
CC1=NN(c2cccc(C(=O)O)c2)C(=O)/C1=C\C=C/c1ccccc1	NPSR antag 7.94µM, HTT aggregate inconclusive (no result: IMPase cell inh, LMNA splice mod)
C/C(N)=C(/C#N)C(=O)CSc1nc2ccccc2c(=O)n1-c1ccc(C)cc1	IMPase Li cell inconclusive
C=CCn1cccc(/C=C/C(=O)c2ccc(C(C)(C)C)cc2)c1=S	HTT aggregate 25µM, LMNA splice mod inconclusive (no result: IMPase cell inh, HTT ATP protect)
O=C(Nc1ccc([N+](=O)[O-])cc1)Nc1nc(-c2ccc(Cl)s2)cs1	NPSR antag 6.31µM, HTT aggregate inconclusive, LMNA splice mod inconclusive (no result: IMPase cell inh)
Cc1ccccc1N=C1NC(=O)/C(=C/c2cccn2-c2cccc(C(=O)O)c2)S1	none (no result: IMPase cell inh)
COc1cc(NS(=O)(=O)c2ccc3c(c2)CCCN3C(C)=O)cc(OC)c1OC	none (no result: IMPase cell inh, IMPase Li cell, NPSR antag, HTT aggregate, HTT ATP protect)
CC(C)c1ccc(C2C3CSCC=C3C(C#N)=C(N)C2(C#N)C#N)cc1 (stereo not given)	NPSR antag 10µM, HTT ATP protect inconclusive
